In the library only some 7.4% were active in any assay of this set; here they are far more common.
M1 ag = M1 muscarinic receptor agonists, primary screen, CHO-M1 cells, Fluo-4 calcium, agonist mode; Muscarinic acetylcholine receptor M1; Fluo-4 calcium fluorescence; active compounds read high; B-score at 10 µM; 64,000 compounds, 3% hits; AID 626, 2007;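 active means fluorescence rise, raw or as B-score row- and column-corrected plate score, outside the 99.7% band of its plate's samples, either direction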
FXIa inh mix = FXIa protease inhibitors in compound pools, primary screen, biochemical, 10-compound mixtures; 62,000 compounds, 0.19% hits; AID 680, 2007; purified FXIa, fluorogenic substrate, pooled mixtures; inhibition, % at 5 µM;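 further: each value is inhibition by a whole ten-compound pool holding the compound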
DAT uptake mod = changed hDAT dopamine uptake under cocaine IC80, either direction, primary screen, cocaine antagonist project, cell-based, LLC-PK1 hDAT, [14C]-dopamine uptake, MLSMR; Sodium-dependent dopamine transporter (Homo sapiens), Q01959; LLC-PK1 hDAT cells, [14C]-dopamine uptake with cocaine IC80; actives deviate in either direction; B-score at 10 µM; 110,000 compounds, 1.3% hits; AID 449768, 2010;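 active means Z score or B-score, a plate-position-corrected score, falls beyond the plate's 99.7% confidence bounds, in either direction; inactive means both scores lie inside the 99.7% bounds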
FXIIa mix inh = human factor XIIa inhibitors, primary screen, biochemical, pooled compound mixtures, fluorogenic substrate. Coagulation factor XII (Homo sapiens), P00748. purified FXIIa. 62,000 compounds, 0.2% hits. AID 684, 2007. inhibition, % at 5 µM
D1 allo mod = D1 CRE-luciferase signal change, two-sided – cell-based, HEK293 D1, dopamine EC30, D1 allosteric modulator project, primary screen; B-score at 10 µM; 58,000 compounds, 5.9% hits; dopamine EC30 potentiation; actives deviate in either direction;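 active means luminescence count or its row- and column-corrected plate score outside the 99.7% band of the plate's sample wells, on either side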
Target sequence (P21728 whole entry, looked up): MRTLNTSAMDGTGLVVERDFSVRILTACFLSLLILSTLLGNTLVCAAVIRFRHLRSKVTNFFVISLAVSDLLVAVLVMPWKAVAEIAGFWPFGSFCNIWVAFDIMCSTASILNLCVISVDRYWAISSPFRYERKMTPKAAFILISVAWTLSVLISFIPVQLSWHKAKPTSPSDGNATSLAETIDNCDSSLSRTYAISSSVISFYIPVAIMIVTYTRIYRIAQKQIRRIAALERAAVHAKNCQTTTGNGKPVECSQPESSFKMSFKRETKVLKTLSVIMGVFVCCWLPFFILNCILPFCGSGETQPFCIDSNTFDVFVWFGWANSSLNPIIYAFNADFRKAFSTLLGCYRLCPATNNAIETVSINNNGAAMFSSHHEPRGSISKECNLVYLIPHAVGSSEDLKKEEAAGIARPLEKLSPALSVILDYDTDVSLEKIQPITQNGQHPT
M1 antag = antagonists of rat M1 muscarinic receptor. CHO-M1 cells, Fluo-4 calcium, ACh EC80 antagonist mode; active compounds read low. B-score at 10 µM. 64,000 compounds, 3.4% hits;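 active means calcium fluorescence response, raw or row-and-column corrected B-score, differing from the plate sample mean either way at a set confidence level, mostly lower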
M1 agonist conf = rat M1 muscarinic receptor agonists, confirmation, CHO-M1 cells, Fluo-4 calcium, duplicate retest. fluorescence change (max-min) at 10 µM. Fluo-4 calcium fluorescence, agonist mode; actives lie on both sides. 1,700 compounds, 19% hits. shares compounds with M1 ag;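 active means fluorescence change differs from the solvent-only DMSO control mean at a set confidence level in both duplicate runs; inconclusive means differs from solvent-only control mean in just one of two runs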;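 further: an EC20 dose of acetylcholine follows compound addition during the same imaging run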
M4 ag counter = agonist activity at rat M4 receptor, confirmation, counter-screen for M1 allosteric modulator project, cell-based, agonist mode; shares compounds with M1 ag; CHO M4/Gqi5 cells, Fluo-4 calcium fluorescence; actives lie on both sides; fluorescence change (max-min) at 10 µM; 1,700 compounds, 9% hits; AID 1741, 2009;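 active means fluorescence change differing from the plate's solvent-only control wells at 99.7% confidence in both duplicates, whether higher or lower; inconclusive means differs from solvent controls in only one of two duplicates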
Hits are given with their value; 0 = inactive; ? = inconclusive; - = no result shown. Unless noted, no stated cut-off is given here; in the data, active means inhibition above about 20% (passing the limit was not always enough); inactive means the rest.

SMILES	M1 ag	FXIa inh mix	DAT uptake mod	FXIIa mix inh	D1 allo mod	M1 antag	M1 agonist conf	M4 ag counter
CC(Nc1ncnc2nc[nH]c12)c1ccccc1 (stereo not given)	2.8	0	0	0	0	0	0	0
CC(=O)Nc1ccc(Nc2nc(C)nc3c2oc2ccccc23)cc1	-	0	0	0	-	-	-	-
Cc1ccc2nc(SCC(=O)NCc3cccs3)c(C#N)cc2c1	-	-	0	-	-	-	-	-
CCN1CCN(C(=O)c2ccc3c(=O)n(C4CCCC4)c(=S)[nH]c3c2)CC1	1.4	0	0	0	0	0	0	0
CCn1c(C(=O)N2CCC(C(=O)NCCCSC3CCCCC3)CC2)cc2sccc21	2.5	0	0	0	0	0	-19	0
CCOC(=O)Cn1nnc(-c2ccc(S(C)(=O)=O)cc2)n1	0	0	0	0	0	0	-	-
CCCS(=O)(=O)N1CCN(CC2CC3C=CC2C3)CC1 (stereo not given)	3.1	0	0	0	0	0	0	?
CCNC(=S)NC1CC2CCCC(C1)N2Cc1ccco1 (stereo not given)	-	-	0	-	-	-	-	-
CCOC(=O)C1CCCN(C(=O)CCC(=O)Nc2ccc3nc(N4CCOCC4)cc(C)c3c2)C1 (stereo not given)	5.4	0	0	0	0	0	?	0
COc1ccc(NC(=O)C(C)N(c2ccc(C)cc2)S(C)(=O)=O)cc1 (stereo not given)	-	-	0	-	-	-	-	-
CC(C)=CCCC1=CCC2C(=O)NNC(=O)C2C1 (stereo not given)	-	-	0	-	-	-	-	-
CCOC(=O)COn1c(=O)c(-c2cccs2)[n+]([O-])c2ccccc21	88	0	0	0	0	0	800	?
COC(=O)c1nn(C23CC4CC(CC(C4)C2)C3)c2c1C(=O)N(c1ccc(F)cc1)C2=O	-	-	0	-	-	-	-	-
CCC(CC)C(=O)Nc1nnc(SCC(=O)N2CCN(c3ccccc3OC)CC2)s1	0	-	0	-	0	0	-	-
N#CC(C(=O)NCCc1ccccc1)c1nc2ccccc2nc1N1CCCCC1 (stereo not given)	17	0	0	0	0	0	63	0
CCCCN(CCCC)c1nc2ccccc2nc1C(C#N)C(=O)NCCCOC (stereo not given)	434	-	0	-	0	-16	2697	2698
NC1=CC(=O)c2cccc3cccc1c23	53	0	0	0	0	0	371	440
COc1ccc2nc(N3CCC(O)CC3)c(C#N)cc2c1	55	0	0	0	0	0	198	166
CCN(CC)c1nc2ccccc2nc1C(C#N)C(=O)NCCCOC (stereo not given)	5	0	0	0	0	0	0	0
N#CC1=C(N)SC(N)=C(C#N)C1CCC1CCCCC1	6.3	0	0	0	0	0	0	0
C=CCNc1sc(C(=O)c2ccccc2)c(N)c1C#N	-	-	0	-	-	-	-	-
COc1ccc(-c2nc3cnccn3c2Nc2ccc(C)cc2)cc1	-	-	0	-	-	-	-	-
CCCCNc1cc(C)nc(NCc2ccccc2)n1	6.4	0	0	0	0	-3.2	0	0

Screening results: PubChem BioAssay, several laboratories
